Measured values reported in PubChem BioAssay (EPA / NIEHS).
Inconclusive results are not listed. Activity calls are given as the source filed them. The calls were made as follows: active = hit-call score of the fitted dose curve at least 0.9, where 1 is the maximum; inconclusive = response in the unintended direction; inactive = score below 0.9.

Assays:
[1] = molecular target: human Protein Tyrosine Phosphatase Non-receptor Type 6 (PTPN6), PTPN6 (gene 5777) (UniProt P29350); test: NVS_ENZ_hPTPN6: NovaScreen (NVS) Enzymatic Assay for human Protein Tyrosine Phosphatase Non-receptor Type 6 (PTPN6) (AID 2283210)
Sequence of human Protein Tyrosine Phosphatase Non-receptor Type 6 (PTPN6), PTPN6 (gene 5777) (P29350 whole entry, looked up): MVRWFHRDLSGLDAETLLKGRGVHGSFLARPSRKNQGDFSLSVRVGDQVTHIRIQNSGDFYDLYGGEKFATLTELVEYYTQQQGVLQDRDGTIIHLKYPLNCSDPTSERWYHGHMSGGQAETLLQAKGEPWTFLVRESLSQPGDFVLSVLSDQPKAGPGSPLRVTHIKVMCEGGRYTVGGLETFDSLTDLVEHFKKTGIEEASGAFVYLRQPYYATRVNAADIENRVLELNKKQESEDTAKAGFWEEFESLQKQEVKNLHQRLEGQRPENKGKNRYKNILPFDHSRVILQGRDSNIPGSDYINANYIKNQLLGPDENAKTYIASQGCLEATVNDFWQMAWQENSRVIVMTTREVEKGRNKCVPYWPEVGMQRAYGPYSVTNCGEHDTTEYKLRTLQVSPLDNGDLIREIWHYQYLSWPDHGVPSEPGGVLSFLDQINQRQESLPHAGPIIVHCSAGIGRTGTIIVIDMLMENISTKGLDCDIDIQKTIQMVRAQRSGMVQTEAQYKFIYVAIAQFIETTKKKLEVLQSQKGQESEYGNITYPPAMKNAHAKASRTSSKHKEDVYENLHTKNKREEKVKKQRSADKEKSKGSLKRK
Summary of the method: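 Cell-free assay with recombinant PTPN6 expressed in SF9 cells, fluorescent substrate, product separated from substrate by electrophoretic mobility shift; read 1.33 hours after dosing. Primary screen in duplicate at 25 uM, actives retested in concentration series; DMSO baseline.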

[2] = molecular target: human SRC Proto-Oncogene, Non-receptor Tyrosine Kinase (SRC), SRC (gene 6714) (UniProt P12931); test: NVS_ENZ_hSRC: NovaScreen (NVS) Enzymatic Assay for human SRC Proto-Oncogene, Non-receptor Tyrosine Kinase (SRC) (AID 2283223)
Sequence of human SRC Proto-Oncogene, Non-receptor Tyrosine Kinase (SRC), SRC (gene 6714) (P12931 whole entry, looked up): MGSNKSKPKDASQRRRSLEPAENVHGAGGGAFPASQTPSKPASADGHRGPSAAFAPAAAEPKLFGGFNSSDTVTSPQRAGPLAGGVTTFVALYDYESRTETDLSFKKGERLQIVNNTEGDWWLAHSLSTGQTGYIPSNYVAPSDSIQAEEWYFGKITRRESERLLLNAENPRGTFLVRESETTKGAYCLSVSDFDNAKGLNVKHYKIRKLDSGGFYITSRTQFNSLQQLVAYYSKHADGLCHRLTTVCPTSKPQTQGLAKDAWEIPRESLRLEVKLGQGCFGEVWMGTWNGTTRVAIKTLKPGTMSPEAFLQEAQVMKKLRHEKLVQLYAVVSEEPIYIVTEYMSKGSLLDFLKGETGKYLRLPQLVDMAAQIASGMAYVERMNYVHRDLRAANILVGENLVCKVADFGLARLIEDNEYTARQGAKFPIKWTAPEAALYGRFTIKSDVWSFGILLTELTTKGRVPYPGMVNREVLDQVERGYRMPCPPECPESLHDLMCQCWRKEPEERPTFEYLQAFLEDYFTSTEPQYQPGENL
Description: (§1) NVS_ENZ_hSRC is a biochemical, single-readout assay that uses extracted gene-proteins in a cell-free assay. Measurements were taken 1 hour after chemical dosing in a 384-well plate.NVS_ENZ_hSRC is one of one assay component(s) measured or calculated from the NVS_ENZ_hSRC assay. It is designed to make measurements of enzyme activity, a form of enzyme reporter, as detected with fluorescence intensity signals by Fluorescence and electrophoretic mobility shift technology.Data from the assay component NVS_ENZ_hSRC was analyzed into 1 assay endpoint. This assay endpoint, NVS_ENZ_hSRC, was analyzed in the positive analysis fitting direction relative to DMSO as the negative control and baseline of activity. Using a type of enzyme reporter, loss-of-signal activity can be used to understand changes in the enzymatic activity as they relate to the gene SRC. Furthermore, this assay endpoint can be referred to as a primary readout, because this assay has produced multiple assay endpoints where this one serves a enzymatic activity function. To generalize the intended target to other relatable targets, this assay endpoint is annotated to the kinase intended target family, where the subfamily is non-receptor tyrosine kinase. […]

[3] = molecular target: human Protein Tyrosine Phosphatase Non-receptor Type 9 (PTPN9), PTPN9 (gene 5780) (UniProt P43378); test: NVS_ENZ_hPTPN9: NovaScreen (NVS) Enzymatic Assay for human Protein Tyrosine Phosphatase Non-receptor Type 9 (PTPN9) (AID 2283209)
Sequence of human Protein Tyrosine Phosphatase Non-receptor Type 9 (PTPN9), PTPN9 (gene 5780) (P43378 whole entry, looked up): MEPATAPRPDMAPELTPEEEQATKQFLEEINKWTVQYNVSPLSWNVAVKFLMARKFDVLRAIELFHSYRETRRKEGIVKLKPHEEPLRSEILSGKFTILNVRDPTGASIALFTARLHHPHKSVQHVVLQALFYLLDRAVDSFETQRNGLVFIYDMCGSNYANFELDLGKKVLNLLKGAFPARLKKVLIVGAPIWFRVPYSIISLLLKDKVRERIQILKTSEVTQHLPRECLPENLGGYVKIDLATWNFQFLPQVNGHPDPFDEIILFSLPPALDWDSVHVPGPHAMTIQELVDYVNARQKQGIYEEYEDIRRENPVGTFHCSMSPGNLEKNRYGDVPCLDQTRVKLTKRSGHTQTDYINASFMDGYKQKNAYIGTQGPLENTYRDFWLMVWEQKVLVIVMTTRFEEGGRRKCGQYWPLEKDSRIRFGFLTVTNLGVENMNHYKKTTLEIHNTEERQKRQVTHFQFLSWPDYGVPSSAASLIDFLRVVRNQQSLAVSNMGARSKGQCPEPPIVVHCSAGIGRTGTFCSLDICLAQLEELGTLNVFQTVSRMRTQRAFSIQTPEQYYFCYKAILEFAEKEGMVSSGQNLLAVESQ
Description: NVS_ENZ_hPTPN9 is a biochemical, single-readout assay that uses extracted gene-proteins from SF9 in a cell-free assay. Measurements were taken 1.33 hours after chemical dosing in a 384-well plate.NVS_ENZ_hPTPN9 is one of one assay component(s) measured or calculated from the NVS_ENZ_hPTPN9 assay. It is designed to make measurements of enzyme activity, a form of enzyme reporter, as detected with fluorescence intensity signals by Fluorescence and electrophoretic mobility shift technology.Data from the assay component NVS_ENZ_hPTPN9 was analyzed into 1 assay endpoint. This assay endpoint, NVS_ENZ_hPTPN9, was analyzed in the positive analysis fitting direction relative to DMSO as the negative control and baseline of activity. Using a type of enzyme reporter, loss-of-signal activity can be used to understand changes in the enzymatic activity as they relate to the gene PTPN9. Furthermore, this assay endpoint can be referred to as a primary readout, because this assay has produced multiple assay endpoints where this one serves a enzymatic activity function. To generalize the intended target to other relatable targets, this assay endpoint is annotated to the phosphatase intended target family, where the subfamily is non-receptor tyrosine phosphatase. […]

[4] = molecular target: human Protein Tyrosine Phosphatase Non-receptor Type 4 (PTPN4), PTPN4 (gene 5775) (UniProt P29074); test: NVS_ENZ_hPTPN4: NovaScreen (NVS) Enzymatic Assay for human Protein Tyrosine Phosphatase Non-receptor Type 4 (PTPN4) (AID 2283208)
Summary of the method: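 Cell-free assay of PTPN4 expressed in Sf9 cells, using a fluorescent substrate with product separated by mobility shift; read 1.33 h after dosing. Single-point screen at 25 uM, then concentration-response up to 50 uM. Loss of signal relative to DMSO.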

[5] = molecular target: human Protein Tyrosine Phosphatase Receptor Type B (PTPRB), PTPRB (gene 5787) (UniProt P23467); test: NVS_ENZ_hPTPRB: NovaScreen (NVS) Enzymatic Assay for human Protein Tyrosine Phosphatase Receptor Type B (PTPRB) (AID 2283211)
Description: NVS_ENZ_hPTPRB is a biochemical, single-readout assay that uses extracted gene-proteins in a cell-free assay. Measurements were taken 1 hour after chemical dosing in a 384-well plate.NVS_ENZ_hPTPRB is one of one assay component(s) measured or calculated from the NVS_ENZ_hPTPRB assay. It is designed to make measurements of enzyme activity, a form of enzyme reporter, as detected with fluorescence intensity signals by Fluorescence and electrophoretic mobility shift technology.Data from the assay component NVS_ENZ_hPTPRB was analyzed into 1 assay endpoint. This assay endpoint, NVS_ENZ_hPTPRB, was analyzed in the positive analysis fitting direction relative to DMSO as the negative control and baseline of activity. Using a type of enzyme reporter, loss-of-signal activity can be used to understand changes in the enzymatic activity as they relate to the gene PTPRB. Furthermore, this assay endpoint can be referred to as a primary readout, because this assay has produced multiple assay endpoints where this one serves a enzymatic activity function. To generalize the intended target to other relatable targets, this assay endpoint is annotated to the phosphatase intended target family, where the subfamily is receptor tyrosine phosphatase. […]

[6] = molecular target: human Protein Tyrosine Phosphatase Receptor Type F (PTPRF), PTPRF (gene 5792) (UniProt P10586); test: NVS_ENZ_hPTPRF: NovaScreen (NVS) Enzymatic Assay for human Protein Tyrosine Phosphatase Receptor Type F (PTPRF) (AID 2283213)
Sequence of human Protein Tyrosine Phosphatase Receptor Type F (PTPRF), PTPRF (gene 5792) (P10586 whole entry, looked up): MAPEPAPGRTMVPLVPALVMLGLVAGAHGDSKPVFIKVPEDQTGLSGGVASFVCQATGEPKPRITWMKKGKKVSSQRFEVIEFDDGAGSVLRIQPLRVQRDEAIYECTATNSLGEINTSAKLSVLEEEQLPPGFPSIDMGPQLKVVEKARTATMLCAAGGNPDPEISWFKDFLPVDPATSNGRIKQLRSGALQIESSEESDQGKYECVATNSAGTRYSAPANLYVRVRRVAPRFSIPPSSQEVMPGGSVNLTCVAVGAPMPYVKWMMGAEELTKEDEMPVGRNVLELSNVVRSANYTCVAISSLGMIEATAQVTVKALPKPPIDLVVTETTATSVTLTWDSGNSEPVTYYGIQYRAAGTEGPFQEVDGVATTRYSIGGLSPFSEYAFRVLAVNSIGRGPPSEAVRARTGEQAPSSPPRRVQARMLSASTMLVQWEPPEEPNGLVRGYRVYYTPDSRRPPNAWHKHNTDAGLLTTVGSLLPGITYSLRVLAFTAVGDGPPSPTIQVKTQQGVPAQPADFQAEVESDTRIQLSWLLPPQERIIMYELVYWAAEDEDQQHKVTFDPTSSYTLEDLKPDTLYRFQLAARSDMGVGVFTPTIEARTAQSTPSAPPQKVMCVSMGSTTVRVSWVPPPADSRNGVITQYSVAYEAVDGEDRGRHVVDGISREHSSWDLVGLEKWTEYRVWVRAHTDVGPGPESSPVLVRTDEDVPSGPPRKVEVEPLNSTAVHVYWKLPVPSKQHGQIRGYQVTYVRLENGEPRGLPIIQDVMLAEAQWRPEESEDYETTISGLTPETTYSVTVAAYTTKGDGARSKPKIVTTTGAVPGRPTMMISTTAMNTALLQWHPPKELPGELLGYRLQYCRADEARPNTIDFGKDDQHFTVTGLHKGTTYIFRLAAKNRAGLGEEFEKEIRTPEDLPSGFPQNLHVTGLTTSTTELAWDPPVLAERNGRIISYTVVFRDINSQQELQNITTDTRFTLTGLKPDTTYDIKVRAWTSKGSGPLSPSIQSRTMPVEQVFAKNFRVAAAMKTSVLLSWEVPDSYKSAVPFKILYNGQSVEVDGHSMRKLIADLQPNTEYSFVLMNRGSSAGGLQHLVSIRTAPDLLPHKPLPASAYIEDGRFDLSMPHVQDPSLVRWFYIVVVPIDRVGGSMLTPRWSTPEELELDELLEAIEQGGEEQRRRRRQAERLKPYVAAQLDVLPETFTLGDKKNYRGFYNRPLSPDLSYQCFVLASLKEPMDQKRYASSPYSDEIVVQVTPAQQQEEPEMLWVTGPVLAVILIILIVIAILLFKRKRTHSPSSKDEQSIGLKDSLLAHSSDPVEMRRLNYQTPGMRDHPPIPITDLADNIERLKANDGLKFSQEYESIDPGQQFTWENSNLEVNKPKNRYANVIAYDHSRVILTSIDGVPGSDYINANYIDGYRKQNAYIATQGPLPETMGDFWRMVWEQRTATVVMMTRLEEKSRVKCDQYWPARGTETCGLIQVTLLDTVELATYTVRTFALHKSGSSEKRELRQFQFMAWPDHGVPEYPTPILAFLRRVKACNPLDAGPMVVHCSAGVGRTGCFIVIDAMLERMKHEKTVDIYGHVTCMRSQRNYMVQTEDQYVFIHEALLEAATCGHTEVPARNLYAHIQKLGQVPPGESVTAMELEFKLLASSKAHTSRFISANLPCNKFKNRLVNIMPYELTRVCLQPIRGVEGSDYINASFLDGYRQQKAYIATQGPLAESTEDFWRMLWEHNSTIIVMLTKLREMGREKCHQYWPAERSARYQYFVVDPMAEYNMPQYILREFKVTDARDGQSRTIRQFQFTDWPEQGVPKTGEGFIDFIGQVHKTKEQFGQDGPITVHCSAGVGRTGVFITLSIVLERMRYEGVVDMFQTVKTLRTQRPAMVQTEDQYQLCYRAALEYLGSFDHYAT
Summary of the method: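 Cell-free fluorescence enzyme assay with recombinant protein and substrate; product separated by electrophoretic mobility shift. Read 1 h after dosing, single 25 uM duplicate screen, then concentration-response up to 50 uM; loss of signal vs DMSO.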

[7] = molecular target: human Protein Tyrosine Phosphatase Receptor Type M (PTPRM), PTPRM (gene 5797) (UniProt P28827); test: NVS_ENZ_hPTPRM: NovaScreen (NVS) Enzymatic Assay for human Protein Tyrosine Phosphatase Receptor Type M (PTPRM) (AID 2283215)
Summary of the method: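 Cell-free recombinant PTPRM with fluorogenic substrate; product separated from substrate by electrophoretic mobility shift and read by fluorescence, 1.33 h after dosing. Primary screen single concentration (25 uM) in duplicate; actives retested in concentration series; loss of signal versus DMSO.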

[8] = molecular target: human Sirtuin 2 (SIRT2), SIRT2 (gene 22933) (UniProt Q8IXJ6); test: NVS_ENZ_hSIRT2: NovaScreen (NVS) Enzymatic Assay for human Sirtuin 2 (SIRT2) (AID 2283217)
Sequence of human Sirtuin 2 (SIRT2), SIRT2 (gene 22933) (Q8IXJ6 whole entry, looked up): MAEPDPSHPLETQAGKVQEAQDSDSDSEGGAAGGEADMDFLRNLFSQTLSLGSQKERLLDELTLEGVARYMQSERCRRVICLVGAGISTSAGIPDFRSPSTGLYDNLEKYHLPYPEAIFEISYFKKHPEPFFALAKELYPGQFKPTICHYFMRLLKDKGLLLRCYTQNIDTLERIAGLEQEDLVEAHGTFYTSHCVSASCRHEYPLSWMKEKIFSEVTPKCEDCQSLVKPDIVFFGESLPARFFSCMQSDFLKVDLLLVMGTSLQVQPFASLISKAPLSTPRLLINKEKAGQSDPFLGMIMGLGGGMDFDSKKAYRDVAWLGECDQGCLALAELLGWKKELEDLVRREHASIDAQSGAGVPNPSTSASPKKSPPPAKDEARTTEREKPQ
Summary of the method: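 Cell-free recombinant human SIRT2, fluorescent substrate with product separated by electrophoretic mobility shift, 1 hr. Screened in duplicate at 25 uM; hits rerun singly in concentration-response up to 50 uM, relative to DMSO.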

[9] = molecular target: human Sirtuin 1 (SIRT1), SIRT1 (gene 23411) (UniProt Q96EB6); test: NVS_ENZ_hSIRT1: NovaScreen (NVS) Enzymatic Assay for human Sirtuin 1 (SIRT1) (AID 2283219)
Sequence of human Sirtuin 1 (SIRT1), SIRT1 (gene 23411) (Q96EB6 whole entry, looked up): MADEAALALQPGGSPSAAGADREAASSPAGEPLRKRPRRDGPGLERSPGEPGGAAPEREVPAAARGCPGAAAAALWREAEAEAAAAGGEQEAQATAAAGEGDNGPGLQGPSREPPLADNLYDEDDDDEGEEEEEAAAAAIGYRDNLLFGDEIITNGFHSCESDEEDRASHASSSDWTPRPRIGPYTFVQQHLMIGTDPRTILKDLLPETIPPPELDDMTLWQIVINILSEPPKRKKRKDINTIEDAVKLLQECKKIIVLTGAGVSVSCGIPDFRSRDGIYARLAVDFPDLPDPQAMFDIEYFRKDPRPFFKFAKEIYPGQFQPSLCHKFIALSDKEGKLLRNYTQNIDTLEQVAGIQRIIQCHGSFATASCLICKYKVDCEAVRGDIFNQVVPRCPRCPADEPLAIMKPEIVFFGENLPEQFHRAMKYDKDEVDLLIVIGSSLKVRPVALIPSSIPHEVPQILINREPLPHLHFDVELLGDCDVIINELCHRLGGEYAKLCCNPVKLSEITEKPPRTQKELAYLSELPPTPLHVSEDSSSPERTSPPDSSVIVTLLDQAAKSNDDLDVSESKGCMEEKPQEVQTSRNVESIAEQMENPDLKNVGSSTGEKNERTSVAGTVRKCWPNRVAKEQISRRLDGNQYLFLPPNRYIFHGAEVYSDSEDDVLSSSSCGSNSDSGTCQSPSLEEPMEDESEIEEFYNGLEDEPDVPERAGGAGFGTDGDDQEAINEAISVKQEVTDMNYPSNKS
Description: as §1, with “NVS_ENZ_hSIRT1” for “NVS_ENZ_hSRC”, “plate.NVS_ENZ_hSIRT1” for “plate.NVS_ENZ_hSRC”, “NVS_ENZ_hSIRT1,” for “NVS_ENZ_hSRC,”, “SIRT1.” for “SRC.”, “hydrolase” for “kinase”, “protein deacetylase.” for “non-receptor tyrosine kinase.”

[10] = molecular target: human Sirtuin 3 (SIRT3), SIRT3 (gene 23410) (UniProt Q9NTG7); test: NVS_ENZ_hSIRT3: NovaScreen (NVS) Enzymatic Assay for human Sirtuin 3 (SIRT3) (AID 2283222)
Description: as §1, with “NVS_ENZ_hSIRT3” for “NVS_ENZ_hSRC”, “plate.NVS_ENZ_hSIRT3” for “plate.NVS_ENZ_hSRC”, “NVS_ENZ_hSIRT3,” for “NVS_ENZ_hSRC,”, “SIRT3.” for “SRC.”, “hydrolase” for “kinase”, “protein deacetylase.” for “non-receptor tyrosine kinase.”

Question: Which outcome [1] does the source give for `CCCCC(CC)C(=O)O` (stereo not drawn) here?
Answer: inactive

Question: `Cc1[nH]nc2c1N=C(c1ccccc1Cl)c1cc([N+](=O)[O-])ccc1N2` was tested. Which AC50 [2] did it give?
Answer: 23.1 µM (active)

Question: Which outcome [3] does the source give for `OCC(CO)(CBr)CBr` here?
Answer: inactive

Question: How did the AC50 [4] turn out when `CCCCCCCCCCCCOS(=O)(=O)O` was run?
Answer: 10.7 µM (active)

Question: And the AC50 [3]?
Answer: 16.8 µM (active)

Question: And the AC50 [1]?
Answer: 25 µM (active)

Question: And the AC50 [5]?
Answer: 7.45 µM (active)

Question: And the outcome [6]?
Answer: inactive

Question: And the AC50 [7]?
Answer: 25 µM (active)

Question: And the AC50 [8]?
Answer: 25 µM (active)

Question: What about the outcome [9] of the same molecule?
Answer: inactive

Question: And the outcome [10]?
Answer: inactive

Question: What about the outcome [2] of the same molecule?
Answer: inactive
